Growth inhibition data for three compounds are collected here from PubChem BioAssay (NCI).

This is part of a sample that, as a whole, favours compounds with a hit. Of some 79,000 tested, about 15% had one in any assay. Values without a mark were called inactive. Calls of active or inactive are those of the source. No stated cut-off is given here; in the data, active means growth inhibition above about 70%; inactive means the rest.

Assay [1] in a line: NCI Yeast Anticancer Drug Screen. Data for the rad50 strain (AID 155).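 Further: 0% = growth of vehicle-only cultures of the same strain.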 The settings on record: S. cerevisiae rad50 strain growth inhibition, active compounds read high. The gist of the method:
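Vehicle-treated cultures provide the reference for the growth inhibition reported for compound-exposed, repair-deficient yeast.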

Assay [2] in a line: NCI Yeast Anticancer Drug Screen. Data for the mec2-1 strain (AID 157). The conditions noted are these: S. cerevisiae mec2-1 strain, active compounds read high. The gist of the method:
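Growth inhibition is read against vehicle-treated controls after compound exposure of the mec2-1 yeast strain, which is defective in DNA damage repair or cell cycle control.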

Assay [3] can be described thus: NCI Yeast Anticancer Drug Screen. Data for the sgs1 mgt1 strain (AID 161).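 Further: 0% = growth of cultures given vehicle only.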 The settings on record: S. cerevisiae sgs1 mgt1 strain, active compounds read high. The gist of the method: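 This yeast growth screen uses a strain with defined DNA-repair lesions; compound-treated growth is compared with vehicle-treated growth.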
Assay [4] is described as follows: NCI Yeast Anticancer Drug Screen. Data for the cln2 rad14 strain (AID 165).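 Further: 0% = growth equal to vehicle treated cultures.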 The conditions noted are these: S. cerevisiae cln2 rad14 strain, active compounds read high. A digest of the protocol: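 Growth inhibition, relative to vehicle-treated controls, is the read-out. The test organism is a yeast strain with defined genetic alterations, cln2 rad14.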
Assay [5] can be described thus: NCI Yeast Anticancer Drug Screen. Data for the bub3 strain (AID 167). The conditions noted are these: S. cerevisiae bub3 mutant strain, active compounds read high. A digest of the protocol: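 Mutant yeast screening strain plus compound; vehicle-treated cultures serve as the 0% inhibition reference.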
A short description of assay [6]: NCI Yeast Anticancer Drug Screen. Data for the mlh1 rad18 strain (AID 175). The settings on record: S. cerevisiae mlh1 rad18 strain growth inhibition, active compounds read high. The gist of the method:
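Cells of a genetically altered yeast strain, deficient in DNA damage repair, were treated with compound. Their growth was then compared with that of vehicle-treated cultures to give inhibition.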

[7] abbreviates: at 5.0 µM (retest, dose inferred, filed as 0.5).
The mark [8] stands for this setting: at 50.0 µM (retest, dose inferred, filed as 5.0).

For `COC(=O)/C(=C/c1ccc(/C=C(/C(=O)O)c2ccc(OC)cc2)o1)c1ccccc1`, the growth inhibition was 3% in assay [1] (setting [7]); 99% (active) in assay [1] (setting [8]); 8.35% in assay [1] (at 50.0 µM); 2% in assay [2] (setting [7]); 99% (active) in assay [2] (setting [8]); 10.8% in assay [2] (at 50.0 µM). In addition, the growth inhibition in assay [3] (setting [7]) is 0%; in assay [3] (setting [8]), 99% (active); in assay [3] (at 50.0 µM), -3.5%; in assay [4] (setting [7]), 15%; in assay [4] (setting [8]), 99% (active); in assay [4] (at 50.0 µM), 11.6%. Further, the growth inhibition is 0% in assay [5] (setting [7]); 99% (active) in assay [5] (setting [8]); 1.7% in assay [5] (at 50.0 µM); 3% in assay [6] (setting [7]); 99% (active) in assay [6] (setting [8]); 30.8% in assay [6] (at 50.0 µM).
Regarding `C=C(C)C1(C(=O)OCC(Cl)(Cl)Cl)NC(=O)C(NC(=O)COc2ccccc2)=CO1` (centres undefined), the growth inhibition in assay [1] (setting [7]) is 26%; in assay [1] (setting [8]) it was 66%; in assay [1] (at 50.0 µM) it was 94.8% (active); in assay [2] (setting [7]) it was 4%; in assay [2] (setting [8]) it was 68%; in assay [2] (at 50.0 µM), 86.8% (active). Moreover, the growth inhibition was 8% in assay [3] (setting [7]); 56% in assay [3] (setting [8]); 94.5% (active) in assay [3] (at 50.0 µM); 6% in assay [4] (setting [7]); 31% in assay [4] (setting [8]); 61.1% in assay [4] (at 50.0 µM). In addition, the growth inhibition is 3% in assay [5] (setting [7]); 44% in assay [5] (setting [8]); 85% (active) in assay [5] (at 50.0 µM); 3% in assay [6] (setting [7]); 51% in assay [6] (setting [8]); 93% (active) in assay [6] (at 50.0 µM).
`O=[N+]([O-])c1ccc(N=C(Cl)C(Cl)(c2ccccc2)c2ccccc2)cc1`: the growth inhibition in assay [1] (setting [7]) was 14%; in assay [1] (setting [8]), 97% (active); in assay [1] (at 50.0 µM) it was 96.2% (active); in assay [2] (setting [7]), 11%; in assay [2] (setting [8]), 97% (active); in assay [2] (at 50.0 µM), 96.7% (active). In addition, the growth inhibition in assay [3] (setting [7]) was -20%; in assay [3] (setting [8]), 98% (active); in assay [3] (at 50.0 µM), 97% (active); in assay [4] (setting [7]), 9%; in assay [4] (setting [8]) it was 97% (active); in assay [4] (at 50.0 µM) it was 94.2% (active). In addition, the growth inhibition in assay [5] (setting [7]) is 8%; in assay [5] (setting [8]) it was 96% (active); in assay [5] (at 50.0 µM), 95.2% (active); in assay [6] (setting [7]), 7%; in assay [6] (setting [8]), 97% (active); in assay [6] (at 50.0 µM) it was 95.5% (active).
